Test results taken from PubChem BioAssay (Tox21).
Results filed as inconclusive are left out. Calls of active or inactive are those of the source. Unless noted, calls follow the shape of the full dose curve.

Tests used:
[1] = target: Peroxisome proliferator-activated receptor delta (Homo sapiens) (UniProt Q03181); assay: qHTS assay to identify small molecule agonists of the peroxisome proliferator-activated receptor delta (PPARd) signaling pathway (AID 743212); also: % is scaled to controls: 0 for no effect and ±100 for the full control effect
Sequence of Peroxisome proliferator-activated receptor delta (Homo sapiens) (Q03181 whole entry, looked up): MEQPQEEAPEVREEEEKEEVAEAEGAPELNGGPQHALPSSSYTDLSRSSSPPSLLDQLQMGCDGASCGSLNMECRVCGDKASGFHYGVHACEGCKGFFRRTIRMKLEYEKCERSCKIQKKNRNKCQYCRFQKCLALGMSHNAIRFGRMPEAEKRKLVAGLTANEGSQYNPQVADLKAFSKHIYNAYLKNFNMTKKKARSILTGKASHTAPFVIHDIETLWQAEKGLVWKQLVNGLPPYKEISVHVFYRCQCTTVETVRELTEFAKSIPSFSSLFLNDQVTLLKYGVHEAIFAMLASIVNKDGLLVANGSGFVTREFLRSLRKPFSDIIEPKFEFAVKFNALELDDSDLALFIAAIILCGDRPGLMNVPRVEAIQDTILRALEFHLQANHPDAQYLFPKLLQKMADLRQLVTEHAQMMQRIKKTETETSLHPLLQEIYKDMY
Method in brief: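 Beta-lactamase reporter readout: a ratiometric FRET signal from the LiveBLAzer substrate after 2 h at room temperature. Compound exposure at 37 °C in PPARδ-bla HEK293H cells driven by an upstream activator sequence.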

[2] = qHTS assay to identify small molecule antagonists of the peroxisome proliferator-activated receptor delta (PPARd) signaling pathway - cell viability counter screen (AID 743213; active = well fitted curve in the direction sought with a large enough effect in the repeat runs; an effect the other way counts as inactive or inconclusive; also: % is scaled to controls: 0 for no effect and ±100 for the full control effect; nearly all actives have a fitted effect of over 50% in size)
Method in brief: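 PPARd-bla HEK293H cells were treated with compounds plus agonist L165041 (300 nM final) for 17 h at 37 C. Viability was then read in the same wells by CellTiter-Glo luminescence after 30 min at room temperature.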

[3] = target: Peroxisome proliferator-activated receptor delta (Homo sapiens) (UniProt Q03181); assay: qHTS assay to identify small molecule antagonists of the peroxisome proliferator-activated receptor delta (PPARd) signaling pathway (AID 743215; active = well fitted inhibition curve with a large enough effect in the signal ratio in the repeat runs, not every such curve was filed as active; the % refers to the signal ratio;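 also: cells stimulated with agonist L165041 at 300 nM final during compound exposure; series mostly up to about 62 µM; % is scaled to controls: 0 for no effect and ±100 for the full control effect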)
Method in brief: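 Cells: HEK293H with a UAS-driven beta-lactamase reporter responsive to PPARd. Compounds were co-added with L165041 (300 nM, final) and incubated 17 h at 37 C before a 2 h room-temperature FRET substrate step and fluorescence reading.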

[4] = target: Bile acid receptor (Homo sapiens) (UniProt Q96RI1); assay: qHTS assay to identify small molecule antagonists of the farnesoid-X-receptor (FXR) signaling pathway (AID 743217; active = well fitted inhibition curve with a large enough effect in the signal ratio in the repeat runs, not every such curve was filed as active; the % refers to the signal ratio; also: % is scaled to controls: 0 for no effect and ±100 for the full control effect)
Sequence of Bile acid receptor (Homo sapiens) (Q96RI1 whole entry, looked up): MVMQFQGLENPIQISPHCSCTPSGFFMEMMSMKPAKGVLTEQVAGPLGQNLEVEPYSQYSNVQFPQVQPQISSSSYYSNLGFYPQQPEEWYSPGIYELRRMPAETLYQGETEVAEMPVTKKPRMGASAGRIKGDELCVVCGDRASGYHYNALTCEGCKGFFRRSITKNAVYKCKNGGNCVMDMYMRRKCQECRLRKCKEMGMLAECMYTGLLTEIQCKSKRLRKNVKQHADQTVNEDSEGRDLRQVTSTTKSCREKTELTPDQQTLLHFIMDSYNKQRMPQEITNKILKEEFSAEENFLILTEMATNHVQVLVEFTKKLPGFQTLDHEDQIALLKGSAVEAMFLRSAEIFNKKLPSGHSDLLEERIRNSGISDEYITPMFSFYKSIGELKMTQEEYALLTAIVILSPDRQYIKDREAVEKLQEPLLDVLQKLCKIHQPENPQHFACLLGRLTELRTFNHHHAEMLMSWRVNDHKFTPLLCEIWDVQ
Method in brief: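 Cells carrying a UAS-driven beta-lactamase reporter (GeneBLAzer FXR-UAS-bla HEK 293T) were plated and rested 5 h at 37 °C. Compounds in DMSO were added alongside chenodeoxycholic acid agonist at 50 uM final and left 16 h at 37 °C before FRET substrate readout.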

[5] = qHTS assay to identify small molecule agonists of the farnesoid-X-receptor (FXR) signaling pathway - cell viability counter screen (AID 743218; active = well fitted curve in the direction sought with a large enough effect in the repeat runs; an effect the other way counts as inactive or inconclusive; also: % is scaled to controls: 0 for no effect and ±100 for the full control effect; nearly all actives have a fitted effect of over 45% in size)
Method in brief: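 Cells were seeded, left 5 h at 37 C and 5% CO2, then dosed with compound in DMSO for 16 h. After the beta-lactamase FRET read, CellTiter-Glo was added and luminescence measured 30 min later.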

[6] = target: Bile acid receptor (Homo sapiens) (UniProt Q96RI1); assay: qHTS assay to identify small molecule agonists of the farnesoid-X-receptor (FXR) signaling pathway (AID 743220; active = well fitted activation curve with a large enough effect in the signal ratio in the repeat runs, not every such curve was filed as active; the % refers to the signal ratio; also: % is scaled to controls: 0 for no effect and ±100 for the full control effect)
Method in brief: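 FXR-UAS-bla HEK 293T cells carrying a UAS-driven beta-lactamase reporter were plated for 5 h at 37C/5% CO2, then exposed to DMSO-dissolved Tox21 10K compounds for 16 h at 37C. A LiveBLAzer B/G FRET substrate was loaded for 2 h at room temperature before fluorescence reading.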

[7] = qHTS assay to identify small molecule antagonists of the farnesoid-X-receptor (FXR) signaling pathway - cell viability counter screen (AID 743221; active = well fitted cell-killing curve with a large enough effect in the repeat runs, not every such curve was filed as active; also: % is scaled to controls: 0 for no effect and ±100 for the full control effect; nearly all actives have a fitted effect of over 50% in size)
Method in brief: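 Cytotoxicity is taken from ATP luminescence (CellTiter-Glo, 30 min, room temperature) in FXR-bla HEK 293T cells previously incubated 16 h at 37 C with compound and chenodeoxycholic acid at 50 uM final.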

[8] = target: Vitamin D3 receptor (Homo sapiens) (UniProt P11473); assay: qHTS assay to identify small molecule agonists of the vitamin D receptor (VDR) signaling pathway (AID 743222); also: % is scaled to controls: 0 for no effect and ±100 for the full control effect
Sequence of Vitamin D3 receptor (Homo sapiens) (P11473 whole entry, looked up): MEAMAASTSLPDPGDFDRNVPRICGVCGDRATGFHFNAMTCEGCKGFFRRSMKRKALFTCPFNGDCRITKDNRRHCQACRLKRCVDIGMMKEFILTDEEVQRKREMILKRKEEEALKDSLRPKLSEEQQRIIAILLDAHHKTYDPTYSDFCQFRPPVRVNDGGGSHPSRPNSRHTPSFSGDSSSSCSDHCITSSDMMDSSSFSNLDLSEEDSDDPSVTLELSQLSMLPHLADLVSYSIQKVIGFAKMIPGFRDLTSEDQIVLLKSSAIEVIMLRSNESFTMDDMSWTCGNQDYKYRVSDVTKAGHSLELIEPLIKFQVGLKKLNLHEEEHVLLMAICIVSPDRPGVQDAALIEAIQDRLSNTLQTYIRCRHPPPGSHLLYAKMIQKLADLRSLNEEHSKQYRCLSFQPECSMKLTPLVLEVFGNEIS
Method in brief: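 Cells carrying a VDR-driven beta-lactamase reporter are seeded at 2,000 per well and rested 4 h. Compounds in DMSO are added for 16 h at 37C, and FRET substrate fluorescence is measured after 2 h at room temperature.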

[9] = target: Vitamin D3 receptor (Homo sapiens) (UniProt P11473); assay: qHTS assay to identify small molecule antagonists of the vitamin D receptor (VDR) signaling pathway (AID 743223; active = well fitted inhibition curve with a large enough effect in the signal ratio in the repeat runs, not every such curve was filed as active; the % refers to the signal ratio; also: % is scaled to controls: 0 for no effect and ±100 for the full control effect)
Method in brief: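 Quantitative HTS in VDR-bla reporter cells stimulated with 1alpha,25-dihydroxyvitamin D3, 3 nM final. Compound exposure 16 h, 37C, 5% CO2. Read-out: beta-lactamase FRET substrate fluorescence, 2 h RT.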

[10] = qHTS assay to identify small molecule agonists of the NFkB signaling pathway - cell viability counter screen (AID 1159515); also: series mostly up to about 61 µM; % is scaled to controls: 0 for no effect and ±100 for the full control effect; nearly all actives have a fitted effect of over 55% in size
Method in brief: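 Cells are seeded (2,000 NFkB-bla ME-180 per well), rested overnight, and dosed with DMSO-dissolved compounds for 5 hr at 37 C. Viability is then read by CellTiter-Glo luminescence after 30 min at room temperature.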

[11] = qHTS assay to identify small molecule agonists of the endoplasmic reticulum stress response signaling pathway (AID 1159516; active = well fitted activation curve with a large enough effect in the signal ratio in the repeat runs, not every such curve was filed as active; the % refers to the signal ratio; also: % is scaled to controls: 0 for no effect and ±100 for the full control effect)
Method in brief: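 Cells are seeded at 1,500 per well and incubated overnight. Compounds in DMSO are added for 5 hr at 37 C, then beta-lactamase FRET substrate for 2 hr at room temperature, and fluorescence at 460 and 530 nm is measured.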

[12] = qHTS assay to identify small molecule agonists of the endoplasmic reticulum stress response signaling pathway - cell viability counter screen (AID 1159517);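 also: HeLa cells carrying an ER stress response element beta-lactamase reporter; series mostly up to about 61 µM; % is scaled to controls: 0 for no effect and ±100 for the full control effect; nearly all actives have a fitted effect of over 50% in size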
Method in brief: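 ESRE-bla HeLa cells (1,500/well) were plated overnight at 37 C and exposed to compounds for 5 hr. After the 2 hr beta-lactamase substrate read, CellTiter-Glo went into the same wells, and luminescence was read after 30 min at room temperature.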

[13] = qHTS assay to identify small molecule antagonists of the retinoid-related orphan receptor gamma (ROR-gamma) signaling pathway - cell viability counter screen (AID 1159520; active = well fitted curve in the direction sought with a large enough effect in the repeat runs; an effect the other way counts as inactive or inconclusive; also: % is scaled to controls: 0 for no effect and ±100 for the full control effect; nearly all actives have a fitted effect of over 50% in size)
Method in brief: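 Cytotoxicity was read from cellular ATP (CellTiter-Glo luminescence) after 16 hr at 37 C with 1 uM doxycycline induction. The inducer was added 2 hr after compound transfer to Tet-on ROR gamma CHO cells.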

[14] = target: Nuclear receptor ROR-gamma (Homo sapiens) (UniProt P51449); assay: qHTS assay to identify small molecule antagonists of the retinoid-related orphan receptor gamma (ROR-gamma) signaling pathway (AID 1159521; active = well fitted curve in the direction sought with a large enough effect in the repeat runs; an effect the other way counts as inactive or inconclusive)
Method in brief: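 Inducible-expression reporter assay: doxycycline (1 uM final) switched on RORγ in CHO cells bearing a ROR response element-luciferase construct, with test compounds present from 2 h beforehand. Decreased luminescence after 16 h defined antagonist activity.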

[15] = qHTS assay to identify small molecule agonists of the AP-1 signaling pathway - cell viability counter screen (AID 1159525); also: nearly all actives have a fitted effect of over 55% in size
Method in brief: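 Intracellular ATP by Cell Titer Glo luminescence (30 min, RT) in the same ME-180 AP-1-bla wells after the 5 h compound exposure at 37 °C. Normalised to tetra n-octyl ammonium bromide and DMSO controls.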

[16] = qHTS assay to identify small molecule agonists of the AP-1 signaling pathway (AID 1159526); also: % is scaled to controls: 0 for no effect and ±100 for the full control effect
[17] = target: Retinoic acid receptor RXR-alpha (Homo sapiens) (UniProt P19793); assay: qHTS assay to identify small molecule agonists of the RXR signaling pathway (AID 1159527); also: % is scaled to controls: 0 for no effect and ±100 for the full control effect; nearly all actives have a fitted effect of over 35% in size
Sequence of Retinoic acid receptor RXR-alpha (Homo sapiens) (P19793 whole entry, looked up): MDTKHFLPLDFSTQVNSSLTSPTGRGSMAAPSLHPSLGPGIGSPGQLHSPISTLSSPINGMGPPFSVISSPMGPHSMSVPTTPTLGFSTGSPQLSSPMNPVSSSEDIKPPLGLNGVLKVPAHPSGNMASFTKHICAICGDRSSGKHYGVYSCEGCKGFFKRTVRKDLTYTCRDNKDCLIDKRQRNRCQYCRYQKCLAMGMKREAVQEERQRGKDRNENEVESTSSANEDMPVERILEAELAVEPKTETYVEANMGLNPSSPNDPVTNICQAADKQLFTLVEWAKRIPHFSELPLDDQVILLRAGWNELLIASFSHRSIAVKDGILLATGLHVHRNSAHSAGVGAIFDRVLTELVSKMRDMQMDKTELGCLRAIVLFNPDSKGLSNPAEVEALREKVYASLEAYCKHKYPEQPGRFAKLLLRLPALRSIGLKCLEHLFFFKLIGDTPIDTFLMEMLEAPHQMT
Method in brief: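 Compounds in DMSO were added to RXR-alpha-UAS-bla HEK 293T cells kept in 2% charcoal-stripped serum, and incubated 16 hr at 37 C with 5% CO2. Reporter signal came from a 2 hr B/G FRET substrate step.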

[18] = qHTS assay to identify small molecule agonists of the RXR signaling pathway - cell viability counter screen (AID 1159529; active = well fitted curve in the direction sought with a large enough effect in the repeat runs; an effect the other way counts as inactive or inconclusive)
Method in brief: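 Counter screen: CellTiter-Glo luminescence. Cells: RXR-alpha-UAS-bla HEK 293T. Medium: 2% charcoal-stripped FBS. Treatment: 16 h, 37 C. Reagent incubation: 30 min, RT.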

[19] = qHTS assay to identify small molecule agonists of the vitamin D receptor (VDR) signaling pathway - cell viability counter screen (AID 743224; active = well fitted curve in the direction sought with a large enough effect in the repeat runs; an effect the other way counts as inactive or inconclusive)
Method in brief: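 Cells: VDR-bla, 2,000/well, settled 4 h. Treatment: compounds in DMSO, 16 h, 37C/5% CO2. Readout: CellTiter-Glo luminescence after 30 min RT.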

[20] = qHTS assay to identify small molecule antagonists of the vitamin D receptor (VDR) signaling pathway - cell viability counter screen (AID 743225; active = well fitted curve in the direction sought with a large enough effect in the repeat runs; an effect the other way counts as inactive or inconclusive)
Method in brief: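 Same-well multiplex: following 16 h treatment of HEK 293T cells carrying a UAS-driven beta-lactamase reporter with compound and agonist (3 nM final), and a 2 h FRET substrate step, CellTiter-Glo was added and luminescence read after 30 min.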

CN1C(C)(C)CC(O)CC1(C)C
inactive: outcome [1] | outcome [2] | outcome [3] | outcome [4] | outcome [5] | outcome [6] | outcome [7] | outcome [8] | outcome [9] | outcome [10] | outcome [11] | outcome [12] | outcome [13] | Potency [14] | outcome [15] | outcome [16] | Potency [17] | Potency [18]

CCCC[N+](C)(CCCC)CCCC
inactive: outcome [1] | outcome [2] | outcome [3] | outcome [7] | outcome [8] | outcome [9] | outcome [19] | outcome [20] | outcome [10] | outcome [11] | outcome [12] | outcome [13] | Potency [14] | outcome [15] | outcome [16] | Potency [17] | Potency [18]

C[N+]1(CC2COC(c3ccccc3)(c3ccccc3)O2)CCCCC1 (stereo not drawn)
inactive: outcome [1] | outcome [2] | outcome [3] | outcome [4] | outcome [5] | outcome [6] | outcome [7] | outcome [19] | outcome [20] | outcome [10] | outcome [11] | outcome [12] | activity, negative = cytotoxicity [13] -0.623% [at 19 µM] | activity change, negative = inhibition [14] 7.79% [at 19 µM] | viability change, negative = cytotoxic [15] 0.502% [at 15.8 µM] | activation [16] -1.1% [at 15.8 µM] | activation [17] -0.901% [at 15.8 µM] | activity change, negative = cytotoxicity [18] -2.46% [at 15.8 µM]

COC(=O)Nc1ccc(Cl)c(Cl)c1
inactive: outcome [1] | outcome [2] | outcome [3] | outcome [4] | outcome [6] | outcome [7] | outcome [8] | outcome [19] | outcome [20] | outcome [10] | outcome [11] | outcome [12] | outcome [13] | Potency [14] | outcome [15] | outcome [16] | Potency [17] | Potency [18]

CCNS(=O)(=O)c1ccc(C)cc1
inactive: outcome [1] | outcome [2] | outcome [3] | outcome [5] | outcome [7] | outcome [19] | outcome [20] | outcome [10] | outcome [11] | outcome [12] | outcome [13] | Potency [14] | outcome [15] | outcome [16] | Potency [17] | Potency [18]

CC1=C(C/C=C(\C)CCC[C@H](C)CCC[C@H](C)CCCC(C)C)C(=O)c2ccccc2C1=O
inactive: outcome [1] | outcome [2] | outcome [3] | outcome [7] | outcome [8] | outcome [9] | outcome [20] | outcome [10] | outcome [11] | outcome [12] | outcome [13] | Potency [14] | outcome [15] | outcome [16] | Potency [17] | Potency [18]

C[C@@H]1C[C@H]2[C@@H]3C[C@H](F)C4=CC(=O)C(Cl)=C[C@]4(C)[C@@]3(F)[C@@H](O)C[C@]2(C)[C@@]1(O)C(=O)CO
inactive: outcome [1] | outcome [2] | outcome [4] | outcome [5] | outcome [6] | outcome [7] | outcome [19] | outcome [20] | outcome [10] | outcome [11] | outcome [12] | outcome [13] | Potency [14] | outcome [15] | outcome [16] | Potency [17] | Potency [18]

CC(=O)C1CCCCC1=O (stereo not drawn)
inactive: outcome [1] | outcome [2] | outcome [4] | outcome [5] | outcome [6] | outcome [7] | outcome [8] | outcome [9] | outcome [10] | outcome [11] | outcome [12] | outcome [13] | Potency [14] | outcome [15] | outcome [16] | Potency [17] | Potency [18]

CC1CCC(CO)CC1 (stereo not drawn)
inactive: outcome [1] | outcome [2] | outcome [3] | outcome [5] | outcome [7] | outcome [8] | outcome [9] | outcome [19] | outcome [20] | outcome [10] | outcome [11] | outcome [12] | outcome [13] | Potency [14] | outcome [15] | outcome [16] | Potency [17] | Potency [18]

C1CCC2=NCCCN2CC1
inactive: outcome [2] | outcome [5] | outcome [7] | outcome [8] | outcome [9] | outcome [19] | outcome [10] | outcome [11] | outcome [12] | outcome [13] | Potency [14] | outcome [15] | outcome [16] | Potency [17] | Potency [18]

c1ccc2sc(SN3CCOCC3)nc2c1
inactive: outcome [2] | outcome [3] | outcome [5] | outcome [7] | outcome [8] | outcome [9] | outcome [19] | outcome [20] | outcome [10] | outcome [11] | outcome [12] | outcome [13] | Potency [14] | outcome [15] | outcome [16] | Potency [17] | Potency [18]

CC(C)[C@H]1CC[C@@H](C)CC1=O
inactive: outcome [2] | outcome [5] | outcome [7] | outcome [19] | outcome [20] | outcome [10] | outcome [11] | outcome [12] | outcome [13] | Potency [14] | outcome [15] | outcome [16] | Potency [17] | Potency [18]

Nc1c2c(nc3c1CCC3)CCCC2
inactive: outcome [2] | outcome [4] | outcome [6] | outcome [7] | outcome [8] | outcome [9] | outcome [19] | outcome [20] | outcome [10] | outcome [11] | outcome [12] | outcome [13] | Potency [14] | outcome [15] | outcome [16] | Potency [17] | Potency [18]

C=C(C)C(=O)OCCOCCOCCOCCOC(=O)C(=C)C
inactive: outcome [2] | outcome [4] | outcome [5] | outcome [6] | outcome [7] | outcome [8] | outcome [9] | outcome [20] | outcome [10] | outcome [11] | outcome [12] | outcome [13] | Potency [14] | outcome [15] | outcome [16] | Potency [17] | Potency [18]

CCN(Cc1ccccc1)c1ccccc1
inactive: outcome [1] | outcome [7] | outcome [19] | outcome [20] | outcome [10] | outcome [11] | outcome [12] | outcome [13] | Potency [14] | outcome [15] | outcome [16] | Potency [17] | Potency [18]
